# From the OligoGym collection
# Target: AMY2A
# Assay: pooled miR-30 sensor sort-seq; sequence = guide strand
# Details: shRNA
# Further: reference of the scale not given here.
row,Sequence,sensor-assay potency score (higher = more potent)
1,TTGTACAGCCTAGCATCCCAGA,-1.14
2,TTAAGTAAGACATCTTCTCTCC,0.353
3,TTTACCATCATTGAAATCCCAT,-0.145
4,TTATCCACAAAGACAAGCGCTC,-0.172
5,TACATTGCGGAAAATAACCATG,-1.22
6,TTAAAGAAAATGACCAGTCATC,-0.896

# Target: ANAPC5
# Assay: as above
# Details: shRNA
row,Sequence,sensor-assay potency score (higher = more potent)
1,TTTGATTCTGATCTGCACTGAA,0.516
2,TCACATAACATCCATAACTGGG,-0.755
3,TTTTGATCACATAACATCCATA,-1.19
4,TGTAATACAACCGCTTTCCTAT,-0.539
5,TTTGACAGTGTAATATCTGGGC,0.588
6,TACACTTGTTTTGTGAACCTCT,0.756
7,ATAGCTATCGGATCTCTTCTGC,0.457
